The inhibition is the relative decrease from the control value, in per cent.

A number with no mark means an inactive call. For part of these data: Results with a measured potency or affinity are listed apart. Calls of active or inactive are those of the source. Unless noted, how the calls were made is not given here.

The nature of test [1]: antimalarial activity against Dd2 strain (AID 2302;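 active means growth inhibition above 50% at the single 2 µM test dose, taken to imply half-maximal potency below 2 µM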;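 further: 0% = DMSO untreated growth and 100% = chloroquine plus artemisinin killed control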). To be noted: P. falciparum Dd2 in RBCs, LDH growth readout, 72 h; at 2 µM; stronger effect = higher value.
The nature of test [2]: HepG2 cytotoxicity, primary screen, cytotoxicity control for P. falciparum antimalarial project, cell-based, ATP luminescence (AID 2303;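 active means inhibition above 50%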;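 further: 0% = DMSO wells and 100% = digitonin-killed cells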). To be noted: HepG2 viability, 24-48 h, at 10 µM, stronger effect = higher value.
In test [3] the target is L-lactate dehydrogenase (Plasmodium falciparum (isolate CDC / Honduras)) (UniProt Q27743). Put plainly: PfLDH activity inhibition – cell lysate, 3D7 strain, counter-screen for P. falciparum growth inhibition project (AID 2304).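 Further: 0% = vehicle and 100% = reference inhibitor.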 To be noted: P. falciparum 3D7 crude extract, LDH APAD/NBT absorbance; at 2 µM; stronger effect = higher value. For orientation: Counterscreens check selectivity or assay interference.

Test [4] in a line: inhibition of 3D7 malaria parasite growth – strain 3D7 (AID 2306).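 Further: 0% = DMSO wells and 100% = chloroquine plus artemisinin control wells.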 To be noted: P. falciparum 3D7 erythrocytic growth, LDH absorbance, 72 h; at 2 µM; stronger effect = higher value.
Test [5] concerns the target Calcium-dependent protein kinase 1 (Plasmodium falciparum (isolate 3D7)) (UniProt P62344). Kind of test: PfCDPK1 kinase inhibitors, biochemical, TCAMS library (AID 1159585; cut-off not given, nearly all actives have IC50 up to about 0.98 µM;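 further: inhibitors leave more ATP so luminescence rises with inhibition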). The note with it: recombinant PfCDPK1, Kinase-Glo ATP depletion luminescence. In general terms: Kinase-Glo reads ATP consumption through a luciferase reaction.
For test [6], the target named is Plasmodium falciparum protein kinase 6 (PK6, PF3D7_1337100) (UniProt Q8IDW1). Kind of test: PfPK6 kinase inhibitors, biochemical, TCAMS library (AID 1159586). The note with it: recombinant PfPK6, Kinase-Glo ATP depletion luminescence.
The target in test [7] is Protein kinase 7 (PK7), Plasmodium falciparum 3D7 (PF3D7_0213400) (UniProt Q7YTF7). Put plainly: inhibition of Plasmodium PK7 catalytic activity – biochemical, TCAMS antimalarial set, Kinase-Glo luminescence (AID 1159587). The note with it: recombinant PfPK7, Kinase-Glo ATP depletion luminescence.
The target in test [8] is Calcium-dependent protein kinase 4 (Plasmodium falciparum (isolate 3D7)) (UniProt Q8IBS5). Put plainly: PfCDPK4 kinase inhibitors, biochemical, TCAMS library (AID 1159588; cut-off not given, nearly all actives have IC50 up to about 0.91 µM). To be noted: recombinant PfCDPK4, Kinase-Glo ATP depletion luminescence.
Calcium-dependent protein kinase 4 (Plasmodium falciparum (isolate 3D7)), sequence (Q8IBS5 whole entry, looked up): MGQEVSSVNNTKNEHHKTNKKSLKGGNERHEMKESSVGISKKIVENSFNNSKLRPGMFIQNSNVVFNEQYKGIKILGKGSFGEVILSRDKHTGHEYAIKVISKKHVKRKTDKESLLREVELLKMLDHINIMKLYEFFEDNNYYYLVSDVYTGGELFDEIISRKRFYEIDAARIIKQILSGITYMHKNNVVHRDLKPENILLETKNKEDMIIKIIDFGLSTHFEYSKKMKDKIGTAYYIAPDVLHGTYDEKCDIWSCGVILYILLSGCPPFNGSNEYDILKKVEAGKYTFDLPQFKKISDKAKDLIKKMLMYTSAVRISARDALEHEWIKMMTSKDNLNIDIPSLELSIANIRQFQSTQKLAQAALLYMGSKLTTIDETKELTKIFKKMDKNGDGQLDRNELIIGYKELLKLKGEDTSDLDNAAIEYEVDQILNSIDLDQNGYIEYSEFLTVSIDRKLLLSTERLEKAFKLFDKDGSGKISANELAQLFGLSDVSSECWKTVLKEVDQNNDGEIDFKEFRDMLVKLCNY

Protein kinase 7 (PK7), Plasmodium falciparum 3D7 (PF3D7_0213400), sequence (Q7YTF7 1-343): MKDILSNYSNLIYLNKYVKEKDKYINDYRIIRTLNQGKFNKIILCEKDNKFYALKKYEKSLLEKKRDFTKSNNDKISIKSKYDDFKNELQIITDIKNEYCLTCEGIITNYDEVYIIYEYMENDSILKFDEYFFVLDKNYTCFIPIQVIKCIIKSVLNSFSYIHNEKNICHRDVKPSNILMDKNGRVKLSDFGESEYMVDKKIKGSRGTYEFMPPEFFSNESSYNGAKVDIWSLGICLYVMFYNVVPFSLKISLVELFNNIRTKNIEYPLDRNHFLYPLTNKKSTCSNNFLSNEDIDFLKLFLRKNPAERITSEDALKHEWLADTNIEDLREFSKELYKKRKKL
L-lactate dehydrogenase (Plasmodium falciparum (isolate CDC / Honduras)), sequence (Q27743 whole entry, looked up): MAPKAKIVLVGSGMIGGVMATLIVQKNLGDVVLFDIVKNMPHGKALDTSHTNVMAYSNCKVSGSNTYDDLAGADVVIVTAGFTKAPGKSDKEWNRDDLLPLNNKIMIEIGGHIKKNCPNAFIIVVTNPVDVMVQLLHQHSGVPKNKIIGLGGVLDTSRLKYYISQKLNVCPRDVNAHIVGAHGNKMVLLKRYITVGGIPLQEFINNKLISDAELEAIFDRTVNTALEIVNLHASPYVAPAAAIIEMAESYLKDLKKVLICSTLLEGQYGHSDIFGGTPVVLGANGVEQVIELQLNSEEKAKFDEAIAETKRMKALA
Plasmodium falciparum protein kinase 6 (PK6, PF3D7_1337100), sequence (Q8IDW1 1-305): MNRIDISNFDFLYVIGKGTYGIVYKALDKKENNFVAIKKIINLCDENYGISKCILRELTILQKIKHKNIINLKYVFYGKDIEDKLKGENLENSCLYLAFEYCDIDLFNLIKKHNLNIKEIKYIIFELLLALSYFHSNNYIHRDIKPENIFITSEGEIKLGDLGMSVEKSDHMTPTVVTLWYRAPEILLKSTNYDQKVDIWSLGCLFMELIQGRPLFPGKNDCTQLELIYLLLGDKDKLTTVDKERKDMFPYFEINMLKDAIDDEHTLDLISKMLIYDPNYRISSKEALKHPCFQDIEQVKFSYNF
Calcium-dependent protein kinase 1 (Plasmodium falciparum (isolate 3D7)), sequence (P62344 whole entry, looked up): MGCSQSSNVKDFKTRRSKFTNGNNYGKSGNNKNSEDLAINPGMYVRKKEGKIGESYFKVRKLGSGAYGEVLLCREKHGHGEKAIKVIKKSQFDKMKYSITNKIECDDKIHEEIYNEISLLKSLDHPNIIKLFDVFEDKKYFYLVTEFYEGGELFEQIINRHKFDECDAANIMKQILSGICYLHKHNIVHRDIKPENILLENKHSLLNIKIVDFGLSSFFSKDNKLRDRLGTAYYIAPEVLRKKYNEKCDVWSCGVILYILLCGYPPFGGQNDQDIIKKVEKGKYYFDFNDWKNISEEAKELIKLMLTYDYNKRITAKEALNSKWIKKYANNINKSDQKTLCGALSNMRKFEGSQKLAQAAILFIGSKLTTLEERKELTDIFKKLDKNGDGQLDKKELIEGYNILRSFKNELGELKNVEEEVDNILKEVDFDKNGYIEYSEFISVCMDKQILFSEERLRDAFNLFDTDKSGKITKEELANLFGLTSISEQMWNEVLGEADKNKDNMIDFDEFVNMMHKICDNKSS

As for `COc1ccc(CNc2ccnc(-n3cnc4cc(C)c(C)cc43)n2)cc1Cl`, the growth inhibition in test [1] and in test [4] was 100% (active) in each case. Besides, the inhibition in test [2] was 6%; in test [3], -8%. In addition, the result in test [5], in test [6], in test [7] and in test [8] was inactive.
Take `COc1ccc2nc(-c3ccccc3)cc(NN=Cc3ccncc3)c2c1`: the results for the growth inhibition in test [1] and in test [4] were 27% and 99% (active), respectively. Moreover, the figures for the inhibition in test [2] and in test [3] were 14% and -2%, respectively. Further, the outcome in test [5], in test [6], in test [7] and in test [8] was inactive.
In the case of `OC(CN1c2ccccc2Sc2ccccc21)CN(C1CCCCC1)C1CCCCC1` (stereo not drawn), the growth inhibition was 96% (active) in test [1] and 99% (active) in test [4]. Besides, the inhibition in test [2] was 46%; in test [3], -5%. The result in test [5], in test [6], in test [7] and in test [8] was inactive.
Turning to `Cc1ccc2c(NN=Cc3cccc([N+](=O)[O-])c3)cc(C)nc2c1`, the growth inhibition in test [1] is 97% (active); in test [4], 102% (active). The inhibition is 33% in test [2] and 5% in test [3]. In addition, the outcome in test [5], in test [6], in test [7] and in test [8] was inactive.
Consider `O=C(Nc1nc2cc(S(=O)(=O)NCCCN3CCOCC3)ccc2n1CCCn1ccnc1)c1ccc(Cl)cc1`, for which the growth inhibition in test [1] is -6%; in test [4], 95% (active). In addition, the inhibition is -27% in test [2] and -1% in test [3]. Moreover, the outcome in test [5], in test [6], in test [7] and in test [8] was inactive.
On to `CC1CCc2c(C(=O)Nc3c(F)cc(F)cc3Br)csc2C1` (stereo not drawn), for which the growth inhibition in test [1] was 59% (active); in test [4], 96% (active). For the same molecule, the inhibition is -1% in test [2] and 3% in test [3]. The result in test [5], in test [6], in test [7] and in test [8] was inactive.
`COc1cncc(/C=C/c2cncc(C(=O)NCCc3ccc(Cl)cc3Cl)c2)c1`: the growth inhibition is 49% in test [1] and 99% (active) in test [4]. For the same molecule, the inhibition is -3% in test [2] and -9% in test [3]. Besides, the result in test [5], in test [6], in test [7] and in test [8] was inactive.
For `O=[N+]([O-])c1ccc2c(c1)c1ccccc1n2Cc1ccccc1O`, the values for the growth inhibition in test [1] and in test [4] were 84% (active) and 93% (active), respectively. For the same molecule, the inhibition in test [2] is -2%; in test [3] it was 0%. Further, the outcome in test [5], in test [6], in test [7] and in test [8] was inactive.
For `CCCN(Cc1nnc(-c2ccco2)o1)C(=O)C1CCN(c2ncc(C(F)(F)F)cc2Cl)CC1`, the growth inhibition was 92% (active) in test [1] and 98% (active) in test [4]. Moreover, the figures for the inhibition in test [2] and in test [3] were 19% and -6%, respectively. Besides, the outcome in test [5], in test [6], in test [7] and in test [8] was inactive.
As to `CCOC(=O)c1cn(CC)c2cc(O[C@@H]3CCN(C(=O)OC(C)(C)C)C3)ccc2c1=O`, the growth inhibition is 94% (active) in test [1] and 97% (active) in test [4]. The inhibition in test [2] is 13%; in test [3] it was -8%. Moreover, the result in test [5], in test [6], in test [7] and in test [8] was inactive.
As to `CC(C)CN1CCCN(Cc2cccc(NC(=O)c3ccc(-c4ccccc4)cc3)c2)CC1`, the values for the growth inhibition in test [1] and in test [4] were 24% and 99% (active), respectively. Moreover, the inhibition in test [2] was 30%; in test [3] it was 1%. The outcome in test [5], in test [6], in test [7] and in test [8] was inactive.
Turning to `COc1cc(Cc2cnc(NCCN3CCNCC3)nc2N)ccc1OCc1ccc(C(F)(F)F)cc1`, the growth inhibition is 4% in test [1] and 98% (active) in test [4]. The values for the inhibition in test [2] and in test [3] were 12% and 4%, respectively. The result in test [5], in test [6], in test [7] and in test [8] was inactive.
Consider `CC(=O)Nc1ncc(C(=O)Nc2cccc(-c3ccc(-c4nc5ccc(F)cc5[nH]4)cc3)c2)s1`, for which the growth inhibition was 78% (active) in test [1] and 94% (active) in test [4]. For the same molecule, the inhibition in test [2] was 18%; in test [3], 4%. Moreover, the result in test [5], in test [6], in test [7] and in test [8] was inactive.
For `CN(C(=O)C1(c2ccc(Cl)cc2)CC1)C1CCN(CCCCCNC(=O)/C=C/c2ccc(Cl)c(Cl)c2)CC1`, the growth inhibition is 0% in test [1] and 88% (active) in test [4]. Further, the inhibition is 91% (active) in test [2] and -2% in test [3]. In addition, the result in test [5], in test [6], in test [7] and in test [8] was inactive.
Regarding `COc1cccc2cc(C(=O)N[C@@H](CC(C)C)C(=O)N[C@H](/C=N/N3CC(=O)NC3=O)CC(C)C)oc12`, the growth inhibition in test [1] was 64% (active); in test [4], 86% (active). Further, the inhibition is 3% in test [2] and 2% in test [3]. The outcome in test [5], in test [6], in test [7] and in test [8] was inactive.
In the case of `C#CC[C@@H](NC(N)=O)C(=O)O`, the figures for the growth inhibition in test [1] and in test [4] were 0% and 97% (active), respectively. In addition, the inhibition in test [2] is 1%; in test [3] it was -2%. For the same molecule, the result in test [5], in test [6], in test [7] and in test [8] was inactive.
As for `COc1ccc(Nc2nc(NCc3cccnc3)cc(-c3ccc(OC)cc3)n2)cc1`, the growth inhibition in test [1] was 16%; in test [4], 89% (active). The inhibition in test [2] is -2%; in test [3] it was 3%. The outcome in test [5], in test [6], in test [7] and in test [8] was inactive.
As to `COc1ccc(CCNCCCCCNCCc2ccc(Cl)cc2)cc1OC`, the growth inhibition is -2% in test [1] and 101% (active) in test [4]. Besides, the inhibition is 32% in test [2] and -11% in test [3]. Also, the result in test [5], in test [6], in test [7] and in test [8] was inactive.
Regarding `NC(=O)C1CCN(Cc2ccc(-c3ccc(-c4nc5ccc(C(F)(F)F)cc5[nH]4)cc3)cc2)CC1`, the growth inhibition in test [1] was 90% (active); in test [4], 100% (active). The inhibition is 25% in test [2] and -1% in test [3]. Besides, the outcome in test [5], in test [6], in test [7] and in test [8] was inactive.
Take `COc1ccc2ncc(F)c(CCN3C[C@H](CNCc4ccc5oc(=O)ccc5c4)[C@H](O)C3)c2n1`: the growth inhibition was 6% in test [1] and 89% (active) in test [4]. For the same molecule, the inhibition in test [2] was 18%; in test [3], 3%. The outcome in test [5], in test [6], in test [7] and in test [8] was inactive.
Take `CCOC(=O)CC[C@@H](NC(=O)c1ccc(NCc2ccc3ccc4nc(C)[nH]c(=O)c4c3c2)cc1F)C(=O)N[C@@H](Cc1c[nH]c2ccccc12)C(=O)OCC`: the results for the growth inhibition in test [1] and in test [4] were 77% (active) and 98% (active), respectively. The inhibition is 45% in test [2] and 0% in test [3]. Besides, the result in test [5], in test [6], in test [7] and in test [8] was inactive.
